BoNT F protease: inhibitors of Botulinum neurotoxin F light chain protease; Multiplex microsphere protease cleavage assay, flow cytometry; inhibition, % at 10 µM; 360,000 compounds, 0.22% hits; AID 588497; in the data active means inhibition above about 35%, passing the limit was not always enough; inconclusive means no clear call, values can overlap the other calls; further: plate controls were buffer without enzyme for full effect and enzyme alone for no effect
Anthrax LF prot: inhibitors of Bacillus anthracis lethal factor protease | P15917 | multiplex microsphere protease cleavage assay, LF | inhibition, % at 10 µM | 360,000 compounds, 0.12% hits; further: plate controls were buffer without enzyme for full effect and enzyme alone for no effect
BoNT A protease: blocks Botulinum neurotoxin A light chain protease; multiplex microsphere protease substrate cleavage, flow cytometry; inhibition, % at 10 µM; 360,000 compounds, 0.17% hits; AID 588499; further: plate controls were buffer without enzyme for full effect and enzyme alone for no effect
Bead autofluor: counter-screen for toxin protease inhibitors: compound fluorescence; 360,000 compounds, 3.1% hits; fluorescence intensity (test concentration not listed); compound autofluorescence counterscreen, microsphere flow cytometry; stronger effect = higher value; AID 624483; in the data active means fluorescence intensity above about 16000; inconclusive means no clear call, values can overlap the other calls
Numbers without * were called inactive; ? = inconclusive. A selection: hits, their analogues and other compounds. The true share with any hit is near 3.5%. Unless noted, no stated cut-off is given here; in the data, active means inhibition above about 30%; inconclusive means no clear call, values can overlap the other calls; inactive means below that.

SMILES | BoNT F protease | Anthrax LF prot | BoNT A protease | Bead autofluor
CC(=O)Nc1ccc(SCC(=O)N(CCC#N)c2ccc(C)cc2)cc1 | -6 | -2 | -2 | 16531*
CC1Cc2ccccc2N1C(=O)CCS(=O)(=O)c1cccs1 (stereo not given) | 4 | 13 | -1 | 6867
Cc1ccc(S(=O)(=O)N2CCCC2)cc1C(=O)NCc1ccccn1 | 5 | 3 | 4 | 3959
Nc1cc(N2CCCCC2)c(Cl)cc1[N+](=O)[O-] | 6 | -12 | ? | 21335*
Cc1nc2nc(-c3cccnc3)[nH]n2c(=O)c1Cc1ccccc1 | 3 | 0 | 2 | 20663*
O=C(NCCO)c1ccc(Cl)c(Cl)c1 | -13 | -3 | 1 | 4898
CC12CCC(C(=O)Nc3ccc4c(c3)OCCO4)(OC1=O)C2(C)C (stereo not given) | -3 | 1 | -2 | 23818*
CCN(CC)C(c1ccc(F)cc1)c1nnnn1C1CCCCC1 (stereo not given) | 4 | -1 | 2 | 21991*
CCOC(=O)N1CCC(NC(=O)CSCc2nc(-c3ccc(OC)c(OC)c3)oc2C)CC1 | -3 | 0 | ? | 20515*
COC(=O)C1=C(C)NC(C)=C(C(=O)OC)C1c1ccc(N(C)C)cc1 | -2 | 0 | ? | 23084*
CS(=O)(=O)N1CCN(C/C=C/c2ccccc2)CC1 | 5 | 2 | 1 | 3708
CCc1ccc(N2CC(C(=O)Nc3cccnc3)CC2=O)cc1 (stereo not given) | -2 | 2 | 0 | 5196
Cc1ccc(-n2sc3ccccc3c2=O)cc1S(=O)(=O)N1CCCCC1 | 10 | 2 | 32* | 3545
CCS(=O)(=O)c1ccc(O)c(NC(=O)COc2ccccc2)c1 | 2 | -1 | 0 | 11012
CN(CCO)c1cc(Sc2nc3ccccc3s2)c2nonc2c1[N+](=O)[O-] | 3 | -1 | 2 | 21417*
Cc1ccc(N2CC(C(=O)Nc3cccnc3)CC2=O)cc1 (stereo not given) | 2 | 1 | 0 | 23113*
COCOc1cccc(CN2CCC2(C)C(=O)Nc2ccc(OC)c(OC)c2)c1 (stereo not given) | -4 | 0 | 0 | 3860
COC(=O)c1ccc2c(=O)[nH]c(COC(=O)CCC(=O)c3ccc(Cl)cc3)nc2c1 | -1 | -5 | -1 | 6540
COc1cc(C(=O)Nc2ccccn2)cc(OC)c1OC | 9 | -2 | 0 | 3979
CCOC(=O)c1c(C)c(C(=O)N2CCCCCC2)c(C)n1C | 0 | 2 | 0 | 23943*
COc1c(/C=N/Nc2nc(N3CCCCC3)nc(N3CCCCC3)n2)cccc1[N+](=O)[O-] | -12 | 4 | -2 | 11568
Cc1nnc(SCc2ccccc2F)n1NCc1cccs1 | 1 | 2 | 4 | 22098*
CC1CC(C)CN(CCCNC(=O)c2ccc(CNS(=O)(=O)c3ccc(F)cc3)cc2)C1 (stereo not given) | 4 | 0 | 0 | 5714
COCCN(C(=O)COC(=O)CCC1CCCCC1)c1c(N)n(Cc2ccccc2)c(=O)[nH]c1=O | -2 | -2 | 0 | 3941
Cc1nc2c(C(=O)NCc3ccccc3)c[nH]n2c(=O)c1Cl | 7 | -8 | 5 | 20750*
SMILES | BoNT F protease | Anthrax LF prot | BoNT A protease | Bead autofluor
Cc1ccc(-c2nc3ccccn3c2NC(=O)c2ccco2)cc1 | -21 | -8 | -3 | 6801
COc1ccc(C(=O)C(Cc2ccccc2)N(C)C)cc1 (stereo not given) | 1 | -2 | 1 | 16157*
Nc1c(C(=O)NCc2ccc(F)cc2)c2nc3ccccc3nc2n1CCCN1CCOCC1 | -2 | 2 | 4 | 23744*
COc1ccc(C(CC(=O)O)NC(=O)c2cccs2)cc1 (stereo not given) | -6 | -7 | -2 | 16500*
O=C1c2cccc3c(O)ccc(c23)C(=O)N1Cc1ccccc1 | 111* | 51* | 1 | 7829
Cn1c(=NC(=O)CS(=O)(=O)c2ccccc2)sc2cc([N+](=O)[O-])ccc21 | -18 | -1 | -5 | ?
N#CCSc1nc2c(sc(=S)n2Cc2ccco2)c(=O)n1-c1ccc(F)cc1 | -5 | -2 | -3 | 21835*
O=C(c1ccc2ccccc2c1)C1CCCN(C(=O)c2noc3c2CCCC3)C1 (stereo not given) | -2 | -6 | 0 | 3919
CCN(CC)C(=O)CSc1nnc(-c2cc3ccccc3cc2O)n1CC | -7 | -4 | -3 | 23212*
CC1CCCCC12NC(=O)N(CC(=O)N1CCN(S(=O)(=O)c3ccc(Cl)s3)CC1)C2=O (stereo not given) | -5 | 0 | 0 | 2772
CCN(CC(=O)Nc1c(F)cccc1F)C(=O)c1cccc(S(=O)(=O)N2CCCCCC2)c1 | -2 | 2 | 0 | 7730
CCOc1ccc(-c2nc(S(=O)(=O)c3ccccc3)c(NC)o2)cc1 | -4 | -5 | -1 | 5222
COc1ccc2nc(NC(=S)N(C)C)sc2c1 | -4 | -1 | -3 | 23623*
Cc1ccc(NC(=O)CSc2nnc(-c3ccc(S(=O)(=O)N4CCOCC4)cc3)n2C)cc1 | 2 | -5 | ? | 19086*
COc1ccc(N=c2oc3cc(O)ccc3cc2C(=O)NCC2CCCO2)cc1 (stereo not given) | 2 | 1 | ? | 21984*
CCC(C)Sc1ccc([C@@H]2[C@H]3C(=O)N(CC)C(=O)[C@H]3[C@]3(C(=O)OC)CCCCN23)cc1 (stereo not given in full) | 22 | 2 | -3 | 9956
O=C1NC(c2ccc(Br)cc2)Nc2sc3c(c21)CCC3 (stereo not given) | 2 | -4 | 1 | 22598*
COc1ccc(-c2noc(C3CCCN(S(=O)(=O)c4cccc(Cl)c4)C3)n2)cc1OC (stereo not given) | -2 | -4 | 0 | 23625*
CCOc1ccc(-c2cc(C(=O)NCCCn3ccnc3)c3ccccc3n2)cc1 | -1 | -4 | -1 | 4109
Cc1ccc(S(=O)(=O)N2CCCCC2C(=O)N(C)c2ccccc2)cc1 (stereo not given) | -5 | 6 | 0 | 6462
CCSc1nc2sc3c(c2c(=O)n1-c1ccccc1C)CCN(C)C3 | 5 | 13 | 16 | 4927
CC1CC(=O)Nc2ccccc2N1C(=O)CSc1ccc2ccccc2n1 (stereo not given) | -2 | -3 | 0 | 2915
Cn1cccc1/C=N/N1CCN(c2ccccc2)CC1 | -2 | 4 | 0 | 4660
O=C/C(=C\Nc1ccccn1)c1nc2ccccc2o1 | -6 | -1 | ? | 17474*
CC(C)c1ccc(NC(=O)C2CCN(S(C)(=O)=O)CC2)cc1 | -76 | -1 | -3 | 3887
SMILES | BoNT F protease | Anthrax LF prot | BoNT A protease | Bead autofluor
CC1=C(C(=O)Nc2ccccc2C)C(c2ccc(C)o2)N2C(=O)CSC2=N1 (stereo not given) | 3 | -8 | 4 | 20714*
CCCCOC(=O)C(C#N)c1nc2ccccc2nc1N1CCOCC1 (stereo not given) | -3 | 2 | 3 | 2903
Cc1cc(C)n(C(=O)c2ccc(C)c(S(=O)(=O)N3CCCCC3)c2)n1 | 0 | 0 | -2 | 16992*
O=C(Nc1ccc2c(c1)OCO2)Nc1cnccn1 | -5 | 0 | -4 | 21245*
COCCCNC(=S)NNC(=S)Nc1ccccc1 | -12 | 0 | -2 | 5310
Cc1cc(C)n(-c2nnc(NC(C)(C)C)nn2)n1 | -1 | -2 | 1 | 2650
COC(=O)c1cc(OC)c(OC)cc1NC(=O)C1CCC(=O)N1S(=O)(=O)c1ccc(C)cc1 (stereo not given) | -2 | 0 | 0 | 9381
C[C@@H]1CN([C@H](C)CO)C(=O)CCCn2cc(nn2)CO[C@H]1CN(C)C(=O)c1ccncc1 | 7 | 1 | 0 | 4325
